# Results published in paper PMC4336329 (PLoS ONE, 2015).
# Out of some 310,000 compounds screened, about 14,000 (4.5%) showed an effect of 50% or more. Effects have a minus sign here. Many of the other results were omitted from the sample, so strong results are more common in it than they were.
# Molecular target: human ether-à-go-go-related gene (hERG) potassium channel (human, UniProt Q12809)
# Assay: primary screen, population patch clamp on CHO cells stably expressing hERG; higher = less effect of the substance
# 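Further: peak tail current of the secondary pulse compared with the same well before compound.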
# human ether-à-go-go-related gene (hERG) potassium channel, sequence (Q12809 whole entry, looked up): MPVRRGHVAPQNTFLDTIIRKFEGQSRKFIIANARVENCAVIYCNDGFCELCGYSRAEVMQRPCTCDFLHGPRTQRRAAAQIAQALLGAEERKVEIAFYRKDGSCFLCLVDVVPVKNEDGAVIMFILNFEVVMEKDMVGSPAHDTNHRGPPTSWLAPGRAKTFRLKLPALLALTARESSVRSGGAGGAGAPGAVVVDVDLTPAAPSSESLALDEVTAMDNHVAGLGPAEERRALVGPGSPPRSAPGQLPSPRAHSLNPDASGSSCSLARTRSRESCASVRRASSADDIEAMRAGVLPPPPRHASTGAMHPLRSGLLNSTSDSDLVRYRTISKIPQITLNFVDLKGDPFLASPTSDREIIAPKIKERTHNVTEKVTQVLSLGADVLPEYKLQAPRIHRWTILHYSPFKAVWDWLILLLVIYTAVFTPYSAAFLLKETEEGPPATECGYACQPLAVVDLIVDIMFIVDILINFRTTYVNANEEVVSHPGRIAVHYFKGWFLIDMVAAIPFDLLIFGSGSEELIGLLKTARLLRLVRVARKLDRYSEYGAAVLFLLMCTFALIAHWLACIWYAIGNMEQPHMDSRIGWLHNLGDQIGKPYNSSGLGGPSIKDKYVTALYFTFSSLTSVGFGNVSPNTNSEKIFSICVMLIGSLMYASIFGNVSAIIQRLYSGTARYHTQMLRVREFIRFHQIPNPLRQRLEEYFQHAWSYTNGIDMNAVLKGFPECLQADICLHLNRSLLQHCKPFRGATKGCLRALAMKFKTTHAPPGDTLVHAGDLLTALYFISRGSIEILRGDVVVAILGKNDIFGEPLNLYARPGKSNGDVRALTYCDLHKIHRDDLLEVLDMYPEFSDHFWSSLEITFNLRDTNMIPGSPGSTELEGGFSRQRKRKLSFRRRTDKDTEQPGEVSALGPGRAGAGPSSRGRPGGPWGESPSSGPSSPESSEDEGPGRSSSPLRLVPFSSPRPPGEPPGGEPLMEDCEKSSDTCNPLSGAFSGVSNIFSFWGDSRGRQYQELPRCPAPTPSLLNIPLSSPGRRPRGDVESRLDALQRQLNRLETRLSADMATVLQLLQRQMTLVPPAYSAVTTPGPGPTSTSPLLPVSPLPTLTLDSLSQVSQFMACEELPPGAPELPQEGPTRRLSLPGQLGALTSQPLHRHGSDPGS
row,SMILES,"hERG current change (%, negative = inhibition) at 10uM [%]"
1,CCC(=O)c1ccc(OCC(O)CN2CCc3ccccc3C2)cc1.Cl (stereo not drawn),-63.7
2,Nc1c(Cl)cc(-c2csc(N3CCCC3c3nc4cc(Cl)c(Cl)cc4n3CCOCCO)n2)cc1Cl (stereo not drawn),-0.601
3,COc1ccc(NC(=O)c2oc3ccccc3c2NC(=O)C2CCCO2)cc1OC (stereo not drawn),-17.8
4,O=C(c1cc(F)ccc1F)C1CCCN(Cc2cccc(Cl)c2)C1 (stereo not drawn),4.01
5,COCC(=O)Nc1nc2n(n1)C(c1ccccc1Cl)CC(c1ccc(OC)cc1)N2 (stereo not drawn),-18.6
6,COc1cc(OC)c(-c2sc(Nc3ccccc3)n[n+]2-c2ccc(F)cc2)cc1OC.[Cl-],-0.831
7,COc1cccc(N(C(=O)c2snc(C(N)=O)c2N)C(C(=O)NCC2CCCO2)c2ccc3ncccc3c2)c1 (stereo not drawn),-16.8
8,CC(=O)c1ccc(N2CCN(C(=O)c3ccco3)C(C)C2)c(F)c1 (stereo not drawn),-49.9
9,O=C(C1CCCN(CCCc2ccccc2)C1)N1CCCCC1 (stereo not drawn),-38.8
10,CCCn1c(=O)c2c(nc3n2CCCN3Cc2ccccc2)n(C)c1=O,-34.3
11,CCSC1=N/C(=C\c2cccc(F)c2)C(=O)S1,10.4
12,CCN1C(=O)c2ccccc2Sc2ccc(C(=O)NCCCN(CC(C)C)CC(C)C)cc21,-64.3
13,CSc1ccccc1OCc1cc(C(=O)N(C)C(C)c2ccccn2)no1 (stereo not drawn),-10.6
14,O=C(O)c1cc2cc(F)ccc2[nH]1,16.2
15,O=C(CCc1ccccc1)NCC(c1ccco1)N1CCc2ccccc21 (stereo not drawn),-56.2
16,CCN(CC(=O)NCc1ccc(F)cc1)S(=O)(=O)c1ccc(C)cc1,-43.6
17,Cc1occc1-c1nnc(SCC(=O)Nc2nccs2)n1Cc1ccco1,-75.4
18,O=C(CN1CCN(S(=O)(=O)c2ccc(Cl)cc2)CC1)NC1CCCC1,-50.2
19,Cc1oc(-c2ccccc2)nc1CS(=O)CC(=O)O (stereo not drawn),10.2
20,O=c1c2ccccc2n2c(=S)[nH]nc2n1-c1ccccc1,38.4
21,COC(=O)c1scc(C)c1NC(=O)CC1NCCNC1=O (stereo not drawn),11.9
22,NC(=O)C1CCN(C(=O)c2cc(S(=O)(=O)N3CCOCC3)c(Cl)cc2Cl)CC1,8.61
23,Cc1ccnc(NC(=O)CNC(=O)c2ccc3ccccc3c2)c1,-12.5
24,Cc1ccc(S(=O)(=O)N(CC(=O)Nc2cccnc2)c2cccc(Br)c2)cc1,-11.5

row,SMILES,"hERG current change (%, negative = inhibition) at 10uM [%]"
1,O=S(=O)(Nc1ccc(-c2nnc(SCc3ccc(Cl)cc3)o2)cc1)c1ccccc1,17.8
2,COc1ccc(/C=C2\CCn3c2nc2cc(C(=O)O)ccc2c3=O)cc1,9.07
3,COCC(=O)Nc1nc2n(n1)C(c1ccc(Cl)cc1)CC(c1ccc(OC)cc1)N2 (stereo not drawn),-73.8
4,COc1ccc(OCC(=O)NNC(=O)c2nn(C)c(=O)c3ccccc23)cc1,-21.1
5,Cc1ccc(C(=O)c2cc([N+](=O)[O-])ccc2N2CCOCC2)cc1C,-17
6,CC(C)CN(C(=O)CCC(=O)OCc1ccc(Cl)cc1Cl)c1c(N)n(CC(C)C)c(=O)[nH]c1=O,-47.3
7,Cc1ccsc1C(=O)C1CCCN(Cc2ccc(-n3cccn3)cc2)C1 (stereo not drawn),-67.7
8,CN(CC(=O)NCc1ccc(F)cc1)Cc1ccc(Br)cc1,-35.5
9,COc1ccc(/C(O)=C2/C(=O)C(=O)N(CCN(C)C)C2c2ccc(F)cc2)cc1Cl (stereo not drawn),13.8
10,COc1ccc(NC(=O)CCOc2ccccc2)c(OC)c1,1.87
11,Cc1ccc(C(=O)CSc2ccccn2)cc1,-7.25
12,Cc1ccc(S(=O)(=O)N2CCC(n3nnc4cc(C)ccc43)CC2)cc1,-28.9
13,Cc1ccc(C(=O)NCc2ccccn2)o1,4.94
14,O=C1CCN(Cc2ccc(Br)cc2)CCN1[C@H](CO)Cc1ccccc1,-10.4
15,COc1ccc(C(=O)NC(=S)NCc2cccnc2)cc1OC,-57.3
16,NC(=O)C1CCN(C(=O)c2ccc(OCC(=O)Nc3cccc(C(F)(F)F)c3)cc2)CC1,1.96
17,CCc1ccc(-c2nc(CN3CCC(C(=O)NCc4ccco4)CC3)c(C)o2)cc1,-66.3
18,Clc1ccccc1OCCN1CCC(Cc2ccccc2)CC1.O=C(O)C(=O)O,-73.4
19,CC1=Nc2ccccc2N=C(NC(=O)/C=C/C(=O)O)C1c1ccccc1 (stereo not drawn),2.53
20,CCc1ccc(-c2cc(C)no2)cc1S(=O)(=O)NCc1ccccc1OC,-15.8
21,CCN1/C(=C/c2cc[n+](C)cc2)C=Cc2cc(C)ccc21.[I-],-72.2
22,CC(=O)c1ccc(-c2ccc(C(=O)NC3CC(C)(C)NC(C)(C)C3)o2)cc1,-122
23,O=C1CN(C(=O)N[C@@H](Cc2ccccc2)C(=O)N[C@@H](Cc2ccccc2)C(=O)O)c2ccccc2N1,3.79
24,COc1ccc(CNC(=O)C(C)N2C(=O)NC(c3ccccc3)(c3ccccc3)C2=O)cc1 (stereo not drawn),-86.5

row,SMILES,"hERG current change (%, negative = inhibition) at 10uM [%]"
1,C=CCNC(=O)C1CCN(S(C)(=O)=O)CC1,-0.873
2,CCc1cc(=O)oc2cc(C)cc(OCc3nn[nH]n3)c12,-5.99
3,CC12CC[C@H]3[C@@H](CCC4(O)C[C@H](O)CCC34/C=N/NC(=O)c3ccc(O)cc3)C1(O)CCC2C1=CC(=O)OC1 (stereo partly drawn),15
4,COc1ccccc1N1CCN(C(=O)C(C)CS(=O)(=O)c2ccc3c(c2)NC(=O)CS3)CC1 (stereo not drawn),4.07
5,Cc1ccc(OCC(O)CN2CCN(CC(O)COc3ccc(C)cc3)CC2)cc1 (stereo not drawn),-63.9
6,COc1ccc(OCC(=O)N2CCCC(CO)(CCOc3ccccc3)C2)cc1 (stereo not drawn),-46.8
7,CC(=O)Nc1ccc(SCC(=O)c2ccc(Br)s2)cc1,19.5
8,COCCCN(Cc1ccco1)C(=O)Cn1ncc2c(=O)oc3ccc(C)cc3c21,-49.6
9,CCC1CCCCN1CCCNC(=O)C1CCN(c2nnc(-n3cccc3)s2)CC1 (stereo not drawn),-18.7
10,Cc1ccc(N(CC2CO2)S(=O)(=O)c2ccc([N+](=O)[O-])cc2)cc1 (stereo not drawn),-69.3
11,CCC(=O)c1ccc(OCC(O)CNC(C)c2ccccc2)cc1 (stereo not drawn),-14.7
12,O=C(CS(=O)(=O)c1cn(Cc2ccc(F)cc2)c2ccccc12)N1CCCCC1,-0.405
13,CN(C)Cc1ccccc1Sc1ccccc1Br,-36.5
14,CC(C)CC1C(C#N)=C(N)SC(N)=C1C#N,15.9
15,CC1CCN(C(=O)CSc2nnc(-c3ccncc3)n2C)CC1,6.41
16,COc1ccc(C(=O)NCC(=O)OCC(=O)Nc2cc([N+](=O)[O-])ccc2F)cc1,-23.4
17,Nc1ccccc1-c1nnc(-c2ccccc2N)n1N,8.38
18,CCN(CC(=O)NCc1ccc(Cl)cc1)C(=O)CCC(=O)c1ccc(C)cc1,-66.5
19,CCc1c(C)nc2ncnn2c1N1CCCC(C(=O)NCc2ccc3c(c2)OCO3)C1 (stereo not drawn),-37.4
20,CS(=O)(=O)c1ccc2nc(NC(=O)c3ccc(N4CCCC4=O)cc3)sc2c1,13.3
21,CCCCN1CCCC1CNC(=O)c1cc(C#N)c2ccccc2c1OC (stereo not drawn),-64.3
22,O=C(NCc1ccco1)/C(=C/c1cccc([N+](=O)[O-])c1)NC(=O)c1ccco1,-56.8
23,COc1ccc(-c2csc(N(CCCN(C)C)C(=O)c3ccc(C(C)(C)C)cc3)n2)cc1.Cl,18
24,COc1ccc(CN2CCN(CCCc3ccccc3)CC2)c(OC)c1,-76.6

row,SMILES,"hERG current change (%, negative = inhibition) at 10uM [%]"
1,CCOc1ccc(CNC(=O)CCC(=O)N2Cc3cccc(OC)c3Oc3ncccc32)cc1,-44.3
2,O=C(N[C@@H](Cc1ccccc1)c1nc2ccccc2[nH]1)c1cc([N+](=O)[O-])ccc1Cl,-28
3,Cc1nc(Cl)c(C(=O)Nc2cccc(F)c2)c(C)c1Cl,-5.95
4,COc1c(F)c(F)c(C(=O)Nc2ccccc2N2CCN(C(=O)C(C)C)CC2)c(F)c1F,6.51
5,CCOc1ccc2[nH]c(=O)c(CN(CCO)C(=O)c3ccc(OC)c(OC)c3)cc2c1,-0.583
6,COc1ccccc1CN1CCN(Cc2ccc(Cl)cc2)CC1.O=C(O)C(=O)O,-62.5
7,O=C(Nc1ccccc1C(=O)NCCCn1ccnc1)c1ccc(Cl)cc1Cl,-47.1
8,C[C@@H](C(=O)NCc1ccccc1)[C@H]1C[C@]1(C)[C@H](NC(=O)OCc1ccccc1)c1ccccc1,-21.3
9,C/C(=N\NC(=O)Cc1ccccc1)c1cccnc1,15.3
10,COc1ccccc1NC(=S)NC(=O)C(C)(C)C,-9.31
11,CN(C)N=Nc1ccc(S(=O)(=O)N2CCSC2C(=O)O)cc1 (stereo not drawn),2.21
12,CC1CCCC(NC(=O)c2ccc(COc3ccccc3)o2)C1C (stereo not drawn),0.0111
13,C[C@H]1C=C(C(=O)NCc2ccccc2)O[C@@H](OCc2ccc(CO)cc2)C1,-10.5
14,O=C(NNc1nc2c(F)cc(F)cc2s1)c1ccccc1,8.87
15,Brc1cccc(-c2nnc(SCc3ccon3)n2-c2ccccc2)c1,-48.9
16,O=C(NCCCn1ccnc1)/C(=C\c1cccs1)NC(=O)c1cccs1,-62
17,CC(C)c1onc(C(=O)N2C(C)CCCC2C)c1[N+](=O)[O-] (stereo not drawn),18.8
18,Cc1cc(Br)c(NC(=O)COC(=O)CSc2nnc(-c3ccc(Cl)cc3)o2)c(Br)c1,1.39
19,Cc1ccc(NC(=O)CN2c3cccc4cccc(c34)S2(=O)=O)cc1S(=O)(=O)N1CCOCC1,0.358
20,Cc1ccc(-c2c(C(=O)N/N=C/c3cccs3)nnn2-c2nonc2N)cc1,29.8
21,CCCCCn1c(NC2CCCCC2)nc2c1c(=O)[nH]c(=O)n2C,-17.6
22,CCOc1cc(C(=O)N=c2sccn2C)cc(Br)c1OC,8.84
23,Cc1cccc(N2CCN(CC(=O)NCc3ccc(Cl)cc3)CC2)c1C,-29.2
24,Cl.O=C(NCCCn1ccnc1)c1ccc(F)cc1,-2.81
